The whole screen tested about 330,000 compounds, of which about 7,300 (2.2%) were called active. This is one part of a sample in which actives are shown more often than they occur. Unmarked numbers belong to inactive results.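 Rule for the calls: active = inhibition of at least 40%; inactive = the rest.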

A short description of this assay: growth inhibition of tim10-1 ts yeast – luminescence, uHTS, primary screen (AID 463190).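 Note: mutant grown at 25 °C; 0% = DMSO wells with yeast and 100% = wells holding no yeast.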 Particulars: S. cerevisiae tim10-1 ts strain growth, BacTiter-Glo, 24 h; at 20 µM; hits give high values.
As usually defined, the inhibition is the relative decrease from the control value, in per cent. With `Cn1c(N)c(C(=O)COC(=O)/C=C/c2cccc(C(F)(F)F)c2)c(=O)n(C)c1=O`, the inhibition is 17.7%.

As for `Cc1ccc2nc(N(CCN(C)C)C(=O)C3=COCCO3)sc2c1`, the inhibition is 44.8% (active).

Turning to `O=C1CC(c2ccccc2)=NN1c1ccc([N+](=O)[O-])cc1`, the inhibition was 44.5% (active).

For the compound `O=C(Nc1ccncc1)Nc1ccc(F)cc1`, the inhibition was -16.8%.

`CCOC(=O)c1c(NC(=O)C2CC=CCC2C(=O)O)sc(C)c1CC` (stereo not given): the inhibition is 15.4%.

Turning to `COc1ccc(C(=O)COC(=O)COc2ccc(C)c(C)c2)cc1`, the inhibition was 10.1%.

Regarding `COC(=O)c1c(C(=O)OC)c2n(c1C)CCS2`, the inhibition was -20.7%.

Consider `Cc1ccc(NC(=S)Nc2ncccc2C)c(C)c1`, for which the inhibition is 36.8%.

Regarding `Cc1cccc(OCC(=O)NCCNC(=O)c2cccnc2)c1`, the inhibition is -27.3%.

With `Cc1ccnc(NC(=O)Cn2ccc([N+](=O)[O-])n2)c1`, the inhibition is 14.6%.

On to `Cc1ccccc1Nc1nc(N)nc(COC(=O)CCC(=O)c2ccc(F)cc2)n1`, for which the inhibition is 15.1%.

Take `CCOc1ccc(NC(=O)COc2ccc(C(=O)N3CCC(C(N)=O)CC3)cc2OC)cc1`: the inhibition was 3.08%.

With `COc1ccc(/C(N)=N/OC(=O)CCCc2ccccc2)cc1`, the inhibition was 45.1% (active).

Take `CC(=O)Oc1c(C(=O)c2nnc(C)o2)c(=O)n(Cc2ccccc2)c2ccccc12`: the inhibition is 7.1%.

Regarding `Cc1ccc(/C(N)=N/OC(=O)COc2ccc(Cl)c(C)c2)cc1`, the inhibition was 41.2% (active).

Consider `O=C1CC(c2cccc(Cl)c2)CC(O)=C1C=Nc1ccccc1` (stereo not given), for which the inhibition was 21.6%.

`O=C(Nc1ccc(Cl)cc1)Nc1nnc(/C=C/c2ccccc2)s1`: the inhibition was 5.19%.

On to `O=C1c2cccc(OCC(=O)N3N=C(c4cccs4)CC3c3ccc(F)cc3)c2CCN1Cc1ccccc1` (stereo not given), for which the inhibition is 19.6%.

Take `Cc1ccc(-c2csc(NCCc3nc4cc(Cl)c(Cl)cc4n3CCOCCO)n2)cc1`: the inhibition is 33.4%.

With `CCOC(=O)c1c(-c2cccc(N)c2)cn2ccccc12`, the inhibition is 10.5%.

In the case of `Cc1nn(CC(=O)NCCc2ccccc2)c(=O)c2cc3occc3n12`, the inhibition was -16.4%.

As to `CC(C)OCC(O)CN1CCN(C(c2ccccc2)c2ccccc2)CC1` (stereo not given), the inhibition is 6.5%.

For `Cc1c(C)n2c(SCC(=O)N3CCCC3)nnc2[nH]c1=O`, the inhibition was 0.597%.

Turning to `CC(=O)C1=C(O)C(=O)N(c2cccnc2)C1c1ccc([N+](=O)[O-])cc1` (stereo not given), the inhibition was 0.316%.

In the case of `COc1ccccc1-n1c(=S)[nH]c2c(sc(=S)n2-c2ccc(C)cc2C)c1=O`, the inhibition is 8.48%.

For `CC(C(=O)O)n1cnc2sc3c(c2c1=O)CCCC3` (stereo not given), the inhibition was 2.4%.

With `O=[N+]([O-])c1ccc2nc(-c3ccccn3)[nH]c2c1`, the inhibition was 34.1%.

Turning to `COC(=O)C(NS(=O)(=O)c1ccc(F)cc1)c1ccccc1` (stereo not given), the inhibition was 13.7%.

For the compound `CCn1c(-c2cc(OC)ccc2OC)csc1=Nc1c(C)n(C)n(-c2ccccc2)c1=O`, the inhibition was 22.1%.

Take `Cn1ccs/c1=N\S(=O)(=O)c1ccc(C(C)(C)C)cc1`: the inhibition is 26.8%.

As to `O=C1COc2ccc(S(=O)(=O)Nc3ccc(OC(F)(F)F)cc3)cc2N1`, the inhibition was 18.6%.

As to `Cc1ccsc1C(=O)NCCc1ccco1`, the inhibition was -19%.

As to `N#C/C(=C\c1ccc(N2CCOCC2)o1)C(=O)N1CCOCC1`, the inhibition was 9.56%.

For `O=C(COC(=O)c1ccc(F)cc1)NCCCc1ccccc1`, the inhibition was 24.1%.

As for `CCOc1ccccc1N1CCN(C(=O)c2ccc3[nH]c(C)c(C)c3c2)CC1`, the inhibition is 48.8% (active).

Regarding `CCOC(=O)/C=C/c1ccc(C(F)(F)F)cc1S(=O)(=O)NC(C)(C)C`, the inhibition is 44.1% (active).

`O=C(O)C1C2C=CC(C2)C1C(=O)NCc1ccccc1` (stereo not given): the inhibition was -21.1%.

As for `C[n+]1ccc(/C=C/c2c[nH]c3ccccc23)cc1`, the inhibition is 10.5%.

Turning to `CCOc1ccc(CN2CCN(Cc3ccon3)CC2CCO)cc1` (stereo not given), the inhibition was 9.62%.

Take `O=[N+]([O-])/C=C/c1ccc2c(ccn2Cc2ccccc2)c1`: the inhibition was -97.4%.

Take `CCCNC(=O)c1ccc(N2CCC3(CC2)CC(c2ccc(Cl)cc2)=NO3)c([N+](=O)[O-])c1`: the inhibition was 7.65%.

With `CCOC(=O)c1cc2cc(-c3c(C(=O)OCC)oc4cc(O)cc(O)c4c3=O)ccc2o1`, the inhibition was 27.5%.

With `O=c1c(Cl)c(NCc2ccc(F)cc2Cl)cnn1C12CC3CC(CC(C3)C1)C2`, the inhibition was 43.1% (active).

With `C=CCn1c(COc2ccc(F)cc2)nnc1SCC(=O)Nc1cccc(S(N)(=O)=O)c1`, the inhibition is -3.82%.

`O=C(CCc1ccccc1F)N1CCN(c2ccccc2)CC1`: the inhibition was 6.47%.

Regarding `CCOc1ccc(NC(=O)CN(C)C(=O)Cn2c(=O)cnc3ccccc32)cc1OCC`, the inhibition is -8.6%.

For `CN1CCN(C(=O)CCc2ncc(C(F)(F)F)cc2Cl)CC1`, the inhibition is -4.04%.

Take `Cc1ccccc1C(=O)NNC(=O)CN1C(=O)c2ccccc2C1=O`: the inhibition is 23.4%.

For the compound `CCOc1ccc(S(=O)(=O)Nc2nc3cc(OC)ccc3s2)cc1`, the inhibition was -15.2%.

On to `CCCN(CC1COc2ccccc2O1)C(=S)Nc1ccc(C)cc1` (stereo not given), for which the inhibition was 46.4% (active).

Consider `N#CC1(C#N)C(C(=O)C23CC4CC(CC(C4)C2)C3)C12CCOCC2` (stereo not given), for which the inhibition is 47.6% (active).

Consider `COc1ccc(OC)c(-c2c(=O)n(OCc3ccccc3Br)c3ccccc3[n+]2[O-])c1`, for which the inhibition was 47.1% (active).

Consider `Cc1ccc(C(=O)OC2=CC(=O)CC(C)(C)C2)cc1`, for which the inhibition was 31%.

`COC(=O)c1ccccc1NC(=O)CN(Cc1ccc(Cl)cc1)S(C)(=O)=O`: the inhibition is 10.7%.

As to `CCOC(=O)Cc1csc(NC(=O)CSc2ccc(Br)cc2)n1`, the inhibition is 46.9% (active).

For the compound `COc1cc(SC)ccc1C(=O)N(Cc1ccccc1)c1ccccc1`, the inhibition was 26.9%.

On to `O=C(Nc1ccc2sc3ccccc3c(=O)c2c1)c1ccccc1Cl`, for which the inhibition is 4.71%.

For `Cn1c(SCc2nc3ccccc3s2)nnc1-c1ccc2c(c1)OCO2`, the inhibition was -2.97%.

As for `COc1ccc(-n2cnc3cc(NCc4ccco4)ccc32)cc1`, the inhibition was 22%.

For `Cc1ccc2c(c1)C1CN(C)CCC1N2C(=S)Nc1ccc(OC(F)F)cc1` (stereo not given), the inhibition is 3.44%.

Consider `CCCCNCc1ccc(SC)cc1`, for which the inhibition was -1.78%.

On to `CCNC(=S)N1CCN(CCN=CC2=C(O)CC(C)(C)CC2=O)CC1`, for which the inhibition is -11.3%.

Turning to `Cn1c2ccccc2n2c(=O)c(=O)n(CC(=O)c3ccc(F)cc3)nc12`, the inhibition was -14.7%.

For the compound `O=C(NCc1ccccc1Cl)C1CCCO1` (stereo not given), the inhibition was 0.911%.

For the compound `COc1cc(Cl)c(C)cc1NC(=O)CSc1nnc(-c2ccco2)n1CC(C)C`, the inhibition is 42.7% (active).

For `Cc1ccc2c(c1)C1CN(C)CCC1N2S(=O)(=O)c1cccc(F)c1` (stereo not given), the inhibition was 3.83%.

As for `NS(=O)(=O)c1ccc(CCNC(=O)Nc2ccc(Cl)cc2)cc1`, the inhibition was 8.7%.

With `Cc1ccc(/C=N/NC(=O)c2cc3ccccc3cc2O)o1`, the inhibition was 15.5%.

Consider `Cc1cc(C)cc(NC(=O)CCN2C(=O)c3ccccc3C2=O)c1`, for which the inhibition is 15.2%.

Consider `CC(C)(C)c1ccc(C(=O)NCc2nnc(SCC(=O)N3CCCc4ccccc43)n2-c2ccccc2)cc1`, for which the inhibition is 1.45%.

Regarding `COc1ccc(/C=C/C(=O)c2ccc(NS(=O)(=O)c3ccc(C)cc3)cc2)cc1O`, the inhibition is 31.4%.

Take `O=C(c1ccc(CSc2ccccc2)cc1)N1CCCCCC1`: the inhibition was 42.3% (active).

As to `O=S(=O)(Nc1cccc(Oc2ccc(Cl)cc2)n1)c1ccc(F)cc1`, the inhibition was 43.9% (active).

Consider `Cc1cc2c(c(=O)n1C)C(C(C)C)C(C#N)=C(N)O2` (stereo not given), for which the inhibition is -3.2%.

Regarding `CCc1ccc(C(=O)NC(=S)Nc2ccccc2N2CCOCC2)cc1`, the inhibition was 40.2% (active).

On to `Cc1nn(C)c(C)c1NS(=O)(=O)c1ccc(OC(F)(F)F)cc1`, for which the inhibition was -1.38%.

Consider `COC(=O)/C=C/C(=O)NCc1ccco1`, for which the inhibition is -3.84%.

For the compound `O=C1COc2ccc(NC(=O)N3CCN(c4ccc(F)cc4)CC3)cc2N1`, the inhibition was -1.3%.

Consider `CCOc1ccc(NC(=O)[C@H](C)NC(=O)C2CC(=O)N(c3ccc(OC)cc3)C2)cc1` (stereo not given in full), for which the inhibition was -6.36%.

Turning to `Cc1[nH]n(-c2ccccc2)c(=O)c1N=Nc1ccccc1C(=O)N1CCCCC1`, the inhibition is 22.5%.

With `O=C(N/N=C/c1ccc(OCC2COCCO2)cc1)c1ccc(Br)cc1` (stereo not given), the inhibition is -0.668%.

As for `COCCCNS(=O)(=O)c1cccc(S(=O)(=O)c2cccc(S(=O)(=O)NCCCOC)c2)c1`, the inhibition is 2.99%.

For `Cc1cc(C)n(-c2nc(SCC(=O)N3CCCC3)c3c4c(sc3n2)CCCC4)n1`, the inhibition was 52.2% (active).

As to `COc1ccc(NC(=O)/C(Cl)=C(/Cl)S(=O)Cc2ccc(C)cc2)cn1` (stereo not given), the inhibition is 30.1%.

As to `CC(C)(C)c1cc(CN2CCN(CCC#N)CC2)cc(C(C)(C)C)c1O`, the inhibition was -1.87%.

On to `Fc1ccc(N2CCN(Cc3cnc(Oc4ccc(Br)cc4)s3)CC2)cc1`, for which the inhibition was 42.4% (active).

Turning to `Cc1ccc(Oc2nc(-c3ccccn3)nc3ccccc23)cc1`, the inhibition is 44.9% (active).

On to `Cc1onc(-c2ccccc2Cl)c1C(=O)OCC(=O)c1ccccc1`, for which the inhibition was 11.7%.

In the case of `CCN(CC)c1ccc(C2C3CCCCC3(O)CCN2CC(=O)Nc2ccccc2)cc1` (stereo not given), the inhibition is -17.2%.

Regarding `C[n+]1ccccc1C1CCCC/C1=N\Nc1ccc([N+](=O)[O-])cc1[N+](=O)[O-]` (stereo not given), the inhibition was 28%.

`Cc1nn(C(=O)c2ccoc2C)c(N)c1-c1ccccc1`: the inhibition was 2.61%.

`CCOC(=O)c1sc(=NC(=O)/C=C/c2cccs2)n(C)c1C`: the inhibition is 9.93%.

Regarding `C/C(=N\NC(=S)NCc1ccccc1)c1ccc(Cl)cc1`, the inhibition was 22.9%.

Consider `Cc1cc(OC(=O)c2c(Cl)cccc2Cl)nc(C)n1`, for which the inhibition is 35%.

In the case of `CC(C)Cn1c(N)c(C(=O)NCc2cccs2)c2nc3ccccc3nc21`, the inhibition is 43.7% (active).

These data come from PubChem BioAssay AID463190 (Sanford-Burnham Center for Chemical Genomics, 2010).
